# Assay results as given in article PMC7862700, “An all-to-all approach to the identification of sequence-specific readers for epigenetic DNA modifications on cytosine”.
# Key:
# Experiment in all cases: DAPPL (digital affinity profiling via proximity ligation, sequencing); 10 mM Tris-HCl pH 7.5, 50 mM NaCl, 1 mM DTT, 4% glycerol, room temperature, 30 min; GST-TFs on glutathione beads, 16-mer random dsDNA library, 0.1% formaldehyde crosslink after washing; high values mean tight binding
# FEV = target: T1, FEV (Homo sapiens, UniProt Q99581 1-238); conditions: protein: recombinant; tags: N-terminal GST; dsDNA, one strand shown
# T1 sequence: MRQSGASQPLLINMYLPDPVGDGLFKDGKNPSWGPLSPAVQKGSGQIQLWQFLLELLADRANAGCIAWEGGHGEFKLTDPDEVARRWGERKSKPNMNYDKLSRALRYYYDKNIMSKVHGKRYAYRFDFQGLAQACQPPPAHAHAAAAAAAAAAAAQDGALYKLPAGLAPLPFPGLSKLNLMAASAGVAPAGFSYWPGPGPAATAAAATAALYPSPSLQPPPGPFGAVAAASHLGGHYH
# Method in brief: (§1)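 GST fusions of human transcription factors were expressed in yeast and captured with glutathione beads. Once given DNA barcodes and pooled alongside a tag-only sample, they were incubated for 30 min at room temperature with 200 nmole of a random double-stranded 16-mer DNA library in Tris/NaCl/DTT/glycerol buffer, then washed, crosslinked (0.1% formaldehyde), proximity-ligated, PCR-amplified and sequenced on an Illumina NextSeq500. The binding signal of each hexamer is its read frequency for a factor divided by its frequency for the tag-only sample.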
# ETV5 = ETV5 (Homo sapiens, UniProt P41161 1-510); conditions: protein: recombinant; tags: N-terminal GST; dsDNA, one strand shown
# Method in brief: as §1
# HSF1 = HSF1 (Homo sapiens, UniProt Q00613 1-529); conditions: protein: recombinant; tags: N-terminal GST; chain copies: 3; dsDNA, one strand shown
# Method in brief: as §1
# SPIC = target: T2, SPIC (Homo sapiens, UniProt Q8N5J4 1-248); conditions: protein: recombinant; tags: N-terminal GST; dsDNA, one strand shown
# T2 sequence: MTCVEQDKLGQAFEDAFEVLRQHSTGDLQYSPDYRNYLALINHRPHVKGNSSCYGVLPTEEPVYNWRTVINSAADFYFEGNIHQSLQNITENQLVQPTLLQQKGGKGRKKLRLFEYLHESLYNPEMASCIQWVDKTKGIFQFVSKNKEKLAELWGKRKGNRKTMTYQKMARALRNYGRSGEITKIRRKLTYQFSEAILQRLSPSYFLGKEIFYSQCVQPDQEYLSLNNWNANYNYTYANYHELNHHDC
# Method in brief: as §1
# ELF4 = ELF4 (Homo sapiens, UniProt Q99607 1-663); conditions: protein: recombinant; tags: N-terminal GST; dsDNA, one strand shown
# Method in brief: as §1
# ELK4 = target: T3, ELK4 (Homo sapiens, UniProt P28324-2 1-405); conditions: protein: recombinant; tags: N-terminal GST; dsDNA, one strand shown
# T3 sequence: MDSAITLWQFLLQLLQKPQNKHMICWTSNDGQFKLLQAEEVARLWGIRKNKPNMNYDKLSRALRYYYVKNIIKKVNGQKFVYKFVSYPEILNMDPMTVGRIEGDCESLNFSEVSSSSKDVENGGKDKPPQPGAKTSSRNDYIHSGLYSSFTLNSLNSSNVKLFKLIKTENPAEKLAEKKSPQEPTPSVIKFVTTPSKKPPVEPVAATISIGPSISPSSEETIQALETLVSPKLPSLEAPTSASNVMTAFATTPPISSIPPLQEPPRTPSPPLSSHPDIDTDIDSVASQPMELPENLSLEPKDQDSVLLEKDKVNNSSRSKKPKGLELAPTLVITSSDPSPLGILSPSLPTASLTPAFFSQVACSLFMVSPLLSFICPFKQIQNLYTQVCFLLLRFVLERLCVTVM
# Method in brief: as §1
# ETV2 = target: T4, ETV2 (Homo sapiens, UniProt O00321 1-342); conditions: protein: recombinant; tags: N-terminal GST; dsDNA, one strand shown
# T4 sequence: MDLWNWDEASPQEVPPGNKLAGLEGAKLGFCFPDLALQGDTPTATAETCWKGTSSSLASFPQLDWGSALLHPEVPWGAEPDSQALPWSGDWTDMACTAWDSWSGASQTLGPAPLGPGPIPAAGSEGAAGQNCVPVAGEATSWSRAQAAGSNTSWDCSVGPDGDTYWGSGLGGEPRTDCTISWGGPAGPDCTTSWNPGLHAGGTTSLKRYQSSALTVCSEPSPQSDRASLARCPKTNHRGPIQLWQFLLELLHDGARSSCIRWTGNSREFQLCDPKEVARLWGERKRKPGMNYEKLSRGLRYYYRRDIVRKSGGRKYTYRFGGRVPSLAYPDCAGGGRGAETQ
# Method in brief: as §1
# ELF3 = target: T5, ELF3 (Homo sapiens, UniProt P78545 1-371); conditions: protein: recombinant; tags: N-terminal GST; dsDNA, one strand shown
# T5 sequence: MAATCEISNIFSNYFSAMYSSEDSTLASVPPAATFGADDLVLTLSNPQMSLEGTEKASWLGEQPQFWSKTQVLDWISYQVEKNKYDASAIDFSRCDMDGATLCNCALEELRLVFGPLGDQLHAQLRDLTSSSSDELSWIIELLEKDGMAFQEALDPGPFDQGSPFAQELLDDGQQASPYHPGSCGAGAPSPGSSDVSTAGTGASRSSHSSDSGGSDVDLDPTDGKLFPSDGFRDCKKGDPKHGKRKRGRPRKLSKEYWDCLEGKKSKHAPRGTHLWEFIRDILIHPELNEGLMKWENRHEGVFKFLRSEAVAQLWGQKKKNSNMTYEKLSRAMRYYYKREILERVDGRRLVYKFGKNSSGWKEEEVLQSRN
# Method in brief: as §1
# CRX = CRX (Homo sapiens, UniProt O43186 1-299); conditions: protein: recombinant; tags: N-terminal GST; dsDNA, one strand shown
# Method in brief: as §1
# ELF4, sequence (Q99607 whole entry): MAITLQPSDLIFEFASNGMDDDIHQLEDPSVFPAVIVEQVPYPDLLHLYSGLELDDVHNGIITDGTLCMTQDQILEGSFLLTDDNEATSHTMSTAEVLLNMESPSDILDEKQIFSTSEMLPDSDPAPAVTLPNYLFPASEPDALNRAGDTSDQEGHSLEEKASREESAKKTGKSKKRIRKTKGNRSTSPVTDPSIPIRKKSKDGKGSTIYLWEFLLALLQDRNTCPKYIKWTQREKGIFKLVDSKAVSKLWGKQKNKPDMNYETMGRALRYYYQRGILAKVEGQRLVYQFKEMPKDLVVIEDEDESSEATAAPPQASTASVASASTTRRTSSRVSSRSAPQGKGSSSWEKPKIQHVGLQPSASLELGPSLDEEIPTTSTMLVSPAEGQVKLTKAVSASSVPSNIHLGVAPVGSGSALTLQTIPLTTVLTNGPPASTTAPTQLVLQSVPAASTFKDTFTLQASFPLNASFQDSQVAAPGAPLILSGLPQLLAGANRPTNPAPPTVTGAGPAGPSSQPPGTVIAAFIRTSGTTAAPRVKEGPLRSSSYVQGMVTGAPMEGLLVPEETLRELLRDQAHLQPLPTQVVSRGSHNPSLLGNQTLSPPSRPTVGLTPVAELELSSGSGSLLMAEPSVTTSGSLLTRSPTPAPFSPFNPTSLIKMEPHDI
# CRX, sequence (O43186 whole entry): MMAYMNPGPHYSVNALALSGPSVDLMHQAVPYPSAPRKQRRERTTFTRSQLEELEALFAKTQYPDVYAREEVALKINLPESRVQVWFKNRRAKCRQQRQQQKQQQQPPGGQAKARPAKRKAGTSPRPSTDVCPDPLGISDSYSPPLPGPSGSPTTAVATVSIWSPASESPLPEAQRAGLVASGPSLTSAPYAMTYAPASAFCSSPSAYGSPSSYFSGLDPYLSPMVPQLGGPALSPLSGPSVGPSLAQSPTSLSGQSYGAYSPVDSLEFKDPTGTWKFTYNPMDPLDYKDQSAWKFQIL
# ETV5, sequence (P41161 whole entry): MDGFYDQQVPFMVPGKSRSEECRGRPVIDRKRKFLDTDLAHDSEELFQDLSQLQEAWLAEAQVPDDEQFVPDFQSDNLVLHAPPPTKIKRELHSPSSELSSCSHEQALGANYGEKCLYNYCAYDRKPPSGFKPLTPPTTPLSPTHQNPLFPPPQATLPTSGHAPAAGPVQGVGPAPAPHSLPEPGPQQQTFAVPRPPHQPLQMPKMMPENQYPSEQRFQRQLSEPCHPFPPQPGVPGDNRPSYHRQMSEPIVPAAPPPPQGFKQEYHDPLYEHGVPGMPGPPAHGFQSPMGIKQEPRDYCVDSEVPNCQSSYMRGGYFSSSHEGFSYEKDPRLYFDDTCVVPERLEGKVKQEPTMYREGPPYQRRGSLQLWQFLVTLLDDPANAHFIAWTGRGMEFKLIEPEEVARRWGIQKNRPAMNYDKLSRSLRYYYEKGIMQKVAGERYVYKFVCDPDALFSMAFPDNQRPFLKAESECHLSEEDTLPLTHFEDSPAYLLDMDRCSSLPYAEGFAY
# HSF1, sequence (Q00613 whole entry): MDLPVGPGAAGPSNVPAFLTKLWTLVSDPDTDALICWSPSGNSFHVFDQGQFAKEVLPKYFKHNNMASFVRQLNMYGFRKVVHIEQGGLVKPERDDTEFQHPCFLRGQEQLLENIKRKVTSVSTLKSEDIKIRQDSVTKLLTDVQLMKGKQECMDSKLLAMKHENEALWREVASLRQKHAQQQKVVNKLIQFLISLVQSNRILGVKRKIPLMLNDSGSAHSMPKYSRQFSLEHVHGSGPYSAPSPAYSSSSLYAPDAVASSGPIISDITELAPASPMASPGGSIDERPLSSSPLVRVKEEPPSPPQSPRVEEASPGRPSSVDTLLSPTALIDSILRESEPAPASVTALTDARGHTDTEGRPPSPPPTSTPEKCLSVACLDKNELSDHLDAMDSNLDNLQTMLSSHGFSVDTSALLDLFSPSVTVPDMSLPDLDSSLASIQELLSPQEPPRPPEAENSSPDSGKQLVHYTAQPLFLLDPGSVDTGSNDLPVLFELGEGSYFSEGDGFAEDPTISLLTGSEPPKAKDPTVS
sequence,measurement,setting,value
CTTCGA,binding signal,FEV,"1.35 fold enrichment (6-mer frequency, TF over GST control)"
same,binding signal,ETV5,"1.4 fold enrichment (6-mer frequency, TF over GST control)"
same,binding signal,HSF1,"2.52 fold enrichment (6-mer frequency, TF over GST control)"
same,binding signal,SPIC,"1.42 fold enrichment (6-mer frequency, TF over GST control)"
same,binding signal,ELF4,"1.4 fold enrichment (6-mer frequency, TF over GST control)"
same,binding signal,ELK4,"1.3 fold enrichment (6-mer frequency, TF over GST control)"
same,binding signal,ETV2,"1.38 fold enrichment (6-mer frequency, TF over GST control)"
same,binding signal,ELF3,"1.42 fold enrichment (6-mer frequency, TF over GST control)"
same,binding signal,CRX,"1.49 fold enrichment (6-mer frequency, TF over GST control)"
